Measurements: PubChem BioAssay (NCATS)
Results filed as inconclusive are left out. Active and inactive are the calls of the source. Calls come from the whole dose curve; as a rule, active = well fitted curve in the direction sought with a large enough effect; inconclusive = small, poorly fitted or top-dose-only effect, or another doubt; inactive = no such curve, though single readings can be large; an effect the other way counts as inactive or inconclusive.

Experiments:
[1] = Quantitative High-Throughput drug screen in 47 multiple myeloma cell lines against the NCATS MIPE library collection: FR4_PLB cell viability assay (AID 1918924; note: nearly all actives have a fitted effect of over 35% in size; note: potency is the fitted concentration of half-maximal effect)
Method in brief: (§1)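 Viability readout: CellTiter-Glo luminescence following 5 min room-temperature incubation with reagent. Prior exposure: 48 h, 37C, humidified 5% CO2, 500 cells per well.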

[2] = Quantitative High-Throughput drug screen in 47 multiple myeloma cell lines against the NCATS MIPE library collection: EJM_DSMZ cell viability assay (AID 1918926; note: nearly all actives have a fitted effect of over 30% in size; note: potency is the fitted concentration of half-maximal effect)
Method in brief: as §1

[3] = Quantitative High-Throughput drug screen in 47 multiple myeloma cell lines against the NCATS MIPE library collection: AMO1_DSMZ cell viability assay (AID 1918927; note: nearly all actives have a fitted effect of over 30% in size; note: potency is the fitted concentration of half-maximal effect)
Method in brief: as §1

[4] = Quantitative High-Throughput drug screen in 47 multiple myeloma cell lines against the NCATS MIPE library collection: ARP1_JJKsccF8 cell viability assay (AID 1918928; note: nearly all actives have a fitted effect of over 40% in size; note: potency is the fitted concentration of half-maximal effect)
Method in brief: (§2)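 Here, 48 h treatment with MIPE 4.0 agents at 37 °C preceded an ATP luminescence read. Plating density was 500 cells per well.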

[5] = Quantitative High-Throughput drug screen in 47 multiple myeloma cell lines against the NCATS MIPE library collection: Karpas620_DSMZ cell viability assay (AID 1918959); note: nearly all actives have a fitted effect of over 30% in size; note: potency is the fitted concentration of half-maximal effect
Method in brief: as §1

[6] = Quantitative High-Throughput drug screen in 47 multiple myeloma cell lines against the NCATS MIPE library collection: KMM1_JCRB cell viability assay (AID 1918960); note: nearly all actives have a fitted effect of over 30% in size; note: potency is the fitted concentration of half-maximal effect
Method in brief: as §2

[7] = Quantitative High-Throughput drug screen in 47 multiple myeloma cell lines against the NCATS MIPE library collection: KHM11_PLB cell viability assay (AID 1918962); note: nearly all actives have a fitted effect of over 35% in size; note: potency is the fitted concentration of half-maximal effect
Method in brief: as §1

[8] = Quantitative High-Throughput drug screen in 47 multiple myeloma cell lines against the NCATS MIPE library collection: JIM3_ECACC cell viability assay (AID 1918963; note: nearly all actives have a fitted effect of over 35% in size; note: potency is the fitted concentration of half-maximal effect)
Method in brief: as §1

[9] = Quantitative High-Throughput drug screen in 47 multiple myeloma cell lines against the NCATS MIPE library collection: INA6_PLB cell viability assay (AID 1918965; note: nearly all actives have a fitted effect of over 55% in size; note: potency is the fitted concentration of half-maximal effect)
Method in brief: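 Approved and investigational drugs from MIPE 4.0 were added by pin tool to 500 cells per well. After 48 hours at 37C, ATP-based CellTiter-Glo luminescence indicated remaining viability.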

[10] = Quantitative High-Throughput drug screen in 47 multiple myeloma cell lines against the NCATS MIPE library collection: H1112_PLB cell viability assay (AID 1918967; note: nearly all actives have a fitted effect of over 30% in size; note: potency is the fitted concentration of half-maximal effect)
Method in brief: as §1

[11] = Quantitative High-Throughput drug screen in 47 multiple myeloma cell lines against the NCATS MIPE library collection: Karpas25_ECACC cell viability assay (AID 1918968; note: nearly all actives have a fitted effect of over 35% in size; note: potency is the fitted concentration of half-maximal effect)
Method in brief: as §1

[12] = Quantitative High-Throughput drug screen in 47 multiple myeloma cell lines against the NCATS MIPE library collection: ARD_JJKsccE7 cell viability assay (AID 1918929; note: potency is the fitted concentration of half-maximal effect)
Method in brief: as §1

[13] = Quantitative High-Throughput drug screen in 47 multiple myeloma cell lines against the NCATS MIPE library collection: KMS27_JCRB cell viability assay (AID 1918970); note: nearly all actives have a fitted effect of over 30% in size; note: potency is the fitted concentration of half-maximal effect
Method in brief: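 KMS27_JCRB myeloma cells, 500 per well, exposed 48 h at 37 C, 5% CO2 to MIPE 4.0 compounds. Viability from ATP by CellTiter-Glo luminescence, normalized to DMSO (100%) and medium-only (0%) wells.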

[14] = Quantitative High-Throughput drug screen in 47 multiple myeloma cell lines against the NCATS MIPE library collection: JJN3_DSMZ cell viability assay (AID 1918966; note: nearly all actives have a fitted effect of over 50% in size; note: potency is the fitted concentration of half-maximal effect)
Method in brief: as §1

[15] = Quantitative High-Throughput drug screen in 47 multiple myeloma cell lines against the NCATS MIPE library collection: JIM1_ECACC cell viability assay (AID 1918964)
Method in brief: as §1

[16] = Quantitative High-Throughput drug screen in 47 multiple myeloma cell lines against the NCATS MIPE library collection: Delta47_JCRB cell viability assay (AID 1918925; note: nearly all actives have a fitted effect of over 45% in size; note: potency is the fitted concentration of half-maximal effect)
Method in brief: as §1

Measured: Potency

Cc1nc2n(c(=O)c1CCN1CCC(c3noc4cc(F)ccc34)CC1)CCCC2
not listed: [12] | [13] | [14] | [15] | [16]
inactive: all other assays above

O=C1c2ccccc2-c2n[nH]c3cccc1c23
active: [2] 0.0017 µM | [3] 20.9 µM | [12] 1.18 µM | [9] 20.9 µM | [13] 2.96 µM
inactive: [1] | [5] | [8] | [10]

CCCCc1ccc2nc(NC(=O)OC)[nH]c2c1
active: [1] 0.0021 µM | [2] 0.0264 µM | [4] 0.0066 µM | [12] 0.0093 µM | [9] 0.001 µM | [14] 4.69 µM | [11] 0.0235 µM
inactive: [3]

O=c1c(O)c(-c2ccc(O)cc2O)oc2cc(O)cc(O)c12
inactive: [1] | [2] | [4] | [12] | [6] | [7] | [8] | [10]
active: [11] 10.5 µM

CC(S)C(=O)NCC(=O)O (stereo unspecified)
active: [12] 2.64 µM | [11] 1.87 µM
inactive: [1] | [2] | [3] | [4] | [8] | [15] | [14] | [13]

O=C(CS(=O)Cc1ccco1)NCC=CCOc1cc(CN2CCCCC2)ccn1 (stereo unspecified)
active: [11] 20.9 µM
not listed: [4] | [5] | [7] | [9] | [14] | [16]
inactive: all other assays above

CC1=C(C)C(=O)C(C(CCCCCC(=O)O)c2ccccc2)=C(C)C1=O (stereo unspecified)
inactive: [1] | [2] | [5] | [10]

CNC[C@H](O)c1ccc(O)c(O)c1
active: [1] 9.59 µM | [4] 15.2 µM | [8] 38.2 µM | [14] 13.6 µM | [11] 5.4 µM
not listed: [2] | [9] | [15] | [16]
inactive: all other assays above

Clc1ccc2c(N3CCN(CCCN4CCN(c5ccnc6cc(Cl)ccc56)CC4)CC3)ccnc2c1
not listed: [2] | [4] | [7] | [13] | [15] | [16]
inactive: all other assays above

O=c1oc2cc(O)ccc2s1
active: [3] 23.5 µM | [11] 7.43 µM
inactive: [1] | [2] | [8] | [10]

CN(C)[C@@H](CCOc1cccc2ccccc12)c1ccccc1
inactive: [5] | [15] | [13]
active: [1] 18.7 µM | [16] 18.7 µM | [9] 18.7 µM | [10] 18.7 µM

O=c1ccc2ccc(O)c(O)c2o1
inactive: [1]
active: [16] 6.62 µM | [5] 23.5 µM | [7] 11.8 µM | [14] 16.6 µM | [11] 3.32 µM | [13] 18.7 µM

O=C(NC(Cc1cc(=O)[nH]c2ccccc12)C(=O)O)c1ccc(Cl)cc1 (stereo unspecified)
active: [2] 4.69 µM | [14] 9.35 µM
inactive: [1] | [12] | [10] | [13]

Cc1cc(=O)oc2cc(O)ccc12
active: [7] 0.0662 µM | [11] 4.69 µM
inactive: [1] | [2] | [3] | [5] | [6] | [8] | [9] | [10]

Cc1ncc([N+](=O)[O-])n1CC(C)O (stereo unspecified)
inactive: [1] | [2] | [3] | [4] | [5] | [6] | [13]
active: [11] 11.8 µM

CN1C(C(=O)Nc2ccccn2)=C(O)c2sccc2S1(=O)=O
not listed: [3] | [9] | [12] | [13] | [14] | [16]
inactive: all other assays above

CCCCC(CC)COC(=O)C(C#N)=C(c1ccccc1)c1ccccc1 (stereo unspecified)
active: [9] 9.35 µM
not listed: [12] | [13] | [16]
inactive: all other assays above

CCCCCCCCCCCCCCCCCCCCCCO
not listed: [7] | [13] | [15] | [16]
inactive: all other assays above

Cc1c(OCC(F)(F)F)ccnc1CS(=O)c1nc2ccccc2[nH]1 (stereo unspecified)
inactive: [1] | [2] | [5]
active: [6] 20.9 µM | [8] 16.6 µM | [14] 2.64 µM | [10] 20.9 µM

CCCc1cc(=O)[nH]c(=S)[nH]1
inactive: [1] | [2] | [3] | [4] | [12] | [6] | [8] | [15] | [10]

CCOC(=O)c1c(C)n(C)c2ccc(O)cc12
inactive: [1] | [2] | [3] | [5] | [6] | [8] | [10] | [11] | [13]

CN(C)c1ccc(O)c2c1C[C@H]1C[C@H]3[C@H](N(C)C)C(=O)C(C(N)=O)=C(O)[C@@]3(O)C(=O)C1=C2O
inactive: [3] | [12] | [5] | [6] | [15]
active: [1] 20.9 µM | [2] 14.8 µM | [4] 16.6 µM | [9] 13.2 µM | [14] 20.9 µM | [11] 16.6 µM

CC(C)c1ccc2oc3nc(N)c(C(=O)O)cc3c(=O)c2c1
not listed: [4] | [6] | [7] | [12] | [13] | [16]
inactive: all other assays above

COC1=C(OC)C(=O)C(CCCCCCCCCCO)=C(C)C1=O
inactive: [2]
active: [16] 18.7 µM | [3] 10.5 µM | [4] 23.5 µM | [12] 20.9 µM | [5] 11.8 µM | [6] 18.7 µM | [7] 26.4 µM | [8] 18.7 µM | [9] 18.7 µM | [14] 18.7 µM | [11] 13.2 µM | [13] 18.7 µM

CC1=C(C(=O)O)N2C(=O)[C@@H](NC(=O)[C@H](N)C3=CCC=CC3)[C@H]2SC1
not listed: [1] | [3] | [4] | [12] | [14] | [15]
inactive: all other assays above

CNC[C@@H](O)[C@@H](O)[C@H](O)[C@H](O)CO
active: [11] 20.9 µM
inactive: [2] | [3] | [12] | [5] | [8] | [15] | [13]

CCN(CC)CCOc1ccc(Cc2ccccc2)cc1
active: [3] 20.9 µM | [5] 14.8 µM | [11] 14.8 µM
inactive: [16] | [7] | [8] | [10]
